Our source for the growth values is PubChem BioAssay (NCI).

Molecules are shown by their SMILES. About 83,000 compounds went through this panel and 20% of them were active in at least one assay; those are over-represented in the sample as a whole.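 In brief: 96-well plates, 48 h treatment, single concentration, percent growth endpoint.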 A number with no mark means an inactive call. Calls of active or inactive are those of the source. The calls were made as follows: active = growth percent below 10; inactive = the rest.

Test systems include NCI-H23 lung; NCI-H226 lung; NCI-H322M lung; HOP-62 NSCLC; NCI-H460 lung; HOP-92 NSCLC; NCI-H522 lung; A549/ATCC NSCLC; 786-0 renal; COLO 205 colon.
Common to all, as to assay: NCI-60 one-dose screen, 48 h (100 = growth as untreated, 0 = no growth, -100 = all killed)
Common to all, as to conditions: 10 µM unless noted

Take `COc1ccc(/C=C/C(=O)c2cc(O)ccc2O)cc1`: the growth is 95.8% in the assay with NCI-H23 lung; 94.5% in the assay with NCI-H226 lung; 111% in the assay on NCI-H322M lung; 114% in the assay with HOP-62 NSCLC; 96.6% in the assay with NCI-H460 lung; 70.6% with HOP-92 NSCLC. The growth with NCI-H522 lung is -23.6% (active); with A549/ATCC NSCLC, 78.6%; in the assay with 786-0 renal, 96.5%; in the assay on COLO 205 colon, 99%.
As for `O=C(NCCN1CCOCC1)Nc1ccc(-c2cc3c(Nc4ccc(Oc5cccc(C(F)(F)F)c5)c(Cl)c4)ncnc3s2)cc1`, the growth was 27.4% in the assay on NCI-H23 lung; 26.3% in the assay with NCI-H226 lung; 18.7% with NCI-H322M lung; -26% (active) with HOP-62 NSCLC; -39.8% (active) with NCI-H460 lung; 16.4% in the assay on HOP-92 NSCLC. In addition, the growth is 27.3% with NCI-H522 lung, 4.01% (active) in the assay with A549/ATCC NSCLC, -43% (active) in the assay on 786-0 renal and -56.7% (active) in the assay on COLO 205 colon.
In the case of `C=CC(=O)Nc1cccc(Nc2nc(SC)nc(-c3cccc([N+](=O)[O-])c3)c2C#N)c1`, the growth in the assay with NCI-H23 lung was 44.8%; in the assay on NCI-H226 lung, 47.2%; with NCI-H322M lung it was 74%; in the assay on HOP-62 NSCLC it was 53.4%; in the assay with NCI-H460 lung, 40.4%; in the assay with HOP-92 NSCLC, -19.6% (active). Besides, the growth with NCI-H522 lung is 38.7%; in the assay with A549/ATCC NSCLC, 7.62% (active); in the assay with 786-0 renal it was 63.8%; with COLO 205 colon, 20.3%.
Consider `O=C(Cc1ccc(/C=C/C(=O)c2ncc[nH]2)cc1)Nc1ccc(F)cc1`, for which the growth in the assay on NCI-H23 lung was 24.2%; with NCI-H226 lung, 61.3%; in the assay with NCI-H322M lung, 33.3%; with HOP-62 NSCLC, 20.5%; in the assay with NCI-H460 lung, 1.46% (active); in the assay on HOP-92 NSCLC, 69.7%. The growth is 22.2% in the assay with NCI-H522 lung, 25.6% in the assay with A549/ATCC NSCLC, 23.7% with 786-0 renal and 20.5% in the assay on COLO 205 colon.
As to `C=C(C)[C@@H]1CC[C@]2(C(=O)OC)CC[C@]3(C)[C@H](CC[C@@H]4[C@@]5(C)C/C(=C/c6cccc(I)c6)C(=O)C(C)(C)[C@@H]5CC[C@]43C)[C@@H]12`, the growth in the assay with NCI-H23 lung was 91.4%; with NCI-H226 lung, 94.2%; in the assay with NCI-H322M lung, 97.3%; with HOP-62 NSCLC, 88%; in the assay on NCI-H460 lung, 101%; with HOP-92 NSCLC it was 100%. The growth is 89% with NCI-H522 lung, 101% with A549/ATCC NSCLC, 95.3% in the assay with 786-0 renal and 125% with COLO 205 colon.
Take `O=C1/C(=C(/c2ccccc2)N2CCOCC2)Cc2ccccc21`: the growth in the assay with NCI-H23 lung is 54.1%; in the assay on NCI-H226 lung, 58.8%; with NCI-H322M lung, 98.3%; in the assay with HOP-62 NSCLC, 81.8%; with NCI-H460 lung it was 81%; in the assay on HOP-92 NSCLC, 8.98% (active). The growth with NCI-H522 lung was -63.6% (active); in the assay with A549/ATCC NSCLC, 77.2%; in the assay on 786-0 renal, 7.77% (active); in the assay on COLO 205 colon, -48.4% (active).
For `CCN(CC)c1ccc(-c2cc(-c3cc(OC)c(OC)c(OC)c3)nc(N3CCOCC3)c2C#N)cc1`, the growth is 56.2% with NCI-H23 lung; 8.07% (active) in the assay with NCI-H226 lung; 52.9% with NCI-H322M lung; -40.5% (active) in the assay with HOP-62 NSCLC; -1.44% (active) in the assay with NCI-H460 lung; -1.28% (active) in the assay with HOP-92 NSCLC. The growth is -15.6% (active) with NCI-H522 lung, 21.5% in the assay with A549/ATCC NSCLC, 0.298% (active) with 786-0 renal and 5.62% (active) in the assay with COLO 205 colon.
As for `Cc1nn(-c2cc(=O)[nH]c3ccccc23)c(N)c1C#N`, the growth with NCI-H23 lung is 106%; in the assay on NCI-H226 lung, 91.4%; in the assay with NCI-H322M lung, 97%; in the assay with HOP-62 NSCLC, 100%; in the assay on NCI-H460 lung, 104%; with HOP-92 NSCLC, 106%. In addition, the growth was 95.6% in the assay on NCI-H522 lung, 107% in the assay with A549/ATCC NSCLC, 105% in the assay on 786-0 renal and 123% with COLO 205 colon.
Take `O=C(Nc1ccc(Cl)cc1)c1cc2cc(F)ccc2cc1O`: the growth with NCI-H23 lung was 7.14% (active); with NCI-H226 lung, 7.16% (active); in the assay with NCI-H322M lung, 18.7%; with HOP-62 NSCLC it was 12.1%; in the assay on NCI-H460 lung, 7.11% (active); in the assay with HOP-92 NSCLC, -11.4% (active). The growth is -0.904% (active) with NCI-H522 lung, 6.09% (active) in the assay on A549/ATCC NSCLC, 15.7% with 786-0 renal and 69.5% in the assay on COLO 205 colon.
Consider `CC(C)CSc1nc(N)nc2c1ncn2C1OC(CO)C(O)C1O` (stereo not given), for which the growth in the assay with NCI-H23 lung is 106%; with NCI-H226 lung it was 101%; with NCI-H322M lung, 101%; in the assay with HOP-62 NSCLC, 95.2%; with NCI-H460 lung it was 104%; with HOP-92 NSCLC it was 147%. The growth in the assay with NCI-H522 lung was 92.6%; in the assay with A549/ATCC NSCLC, 102%; in the assay on 786-0 renal, 121%; in the assay on COLO 205 colon it was 101%.
As to `COc1ccc(CN2c3ccccc3Sc3ccccc32)c(C(F)(F)F)c1`, the growth with NCI-H23 lung was 43.9%; with NCI-H226 lung, 57.7%; in the assay with NCI-H322M lung, 49.1%; in the assay on HOP-62 NSCLC, 41%; with NCI-H460 lung, 9.92% (active); in the assay on HOP-92 NSCLC, 39.4%. Moreover, the growth in the assay with NCI-H522 lung was -46.3% (active); in the assay with A549/ATCC NSCLC, 33.2%; in the assay on 786-0 renal it was 41.9%; in the assay with COLO 205 colon it was -29.1% (active).
